Assay results taken from PubChem BioAssay (Tox21).
“And” between values parts separate entries of the source, which are not always exact repeats. Equal values may be shown once. Records with an inconclusive call do not appear. Where a structure was tested more than once in an assay, its records may differ in their call. The source made the active and inactive calls. Unless noted, the call rests on the fitted dose curve; in most records, active means well fitted curve in the direction sought with a large enough effect in the repeat runs; inconclusive means weak or mixed curves; inactive means no such curve, though single readings can be large; an effect the other way counts as inactive or inconclusive.

Legend:
[1] = target: Androgen receptor (Homo sapiens) (UniProt P10275); assay: qHTS assay to identify small molecule antagonists of the androgen receptor (AR) signaling pathway using the MDA cell line in the presence of 0.5 nM R1881 (AID 1259243); conditions: MDA-kb2 MMTV-luciferase, R1881 0.5 nM, 16 h; series mostly up to 92.4 µM; further: potency means the concentration at half of the fitted maximal effect; nearly all actives have a fitted effect of over 50% in size
How it was run: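 MDA-kb2 human breast carcinoma cells carrying an MMTV-luciferase reporter (AR- and GR-responsive) were plated, rested 5 hr at 37C, dosed with compounds, then stimulated with 0.5 nM R1881 (final) for 16 hr; luminescence was read after ONE-Glo.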

[2] = target: Estrogen receptor (Homo sapiens) (UniProt P03372); assay: qHTS assay to identify small molecule antagonists of the estrogen receptor alpha (ER-alpha) signaling pathway using the BG1 cell line in the presence of 0.1 nM 17-beta-estradiol (AID 1259244); conditions: VM7Luc4E2 (BG1) ERE-luciferase, antagonist mode, 0.1 nM E2, 22 h; series mostly up to 92.4 µM; further: nearly all actives have a fitted effect of over 50% in size
How it was run: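 VM7Luc4E2 cells (endogenous full-length ER-alpha, stable 4xERE-luciferase) were grown 5 days in phenol red-free medium with charcoal-stripped FBS, then exposed 22 h at 37C to compounds plus 0.1 nM (final) 17beta-estradiol; ONE-Glo luminescence read-out.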

[3] = qHTS assay to identify small molecule HDAC inhibitors (AID 1259364); conditions: HCT-116 HDAC-Glo I/II luminescence, 2 h; series mostly up to 92.4 µM; further: top concentration of the series differs between compounds; nearly all actives have a fitted effect of over 45% in size
How it was run: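 Wild-type HCT-116 cells were plated overnight, exposed to compounds for 2 h at 37 °C, then given HDAC-Glo class I/II luminogenic reagent for 30 min at room temperature before luminescence was read.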

[4] = qHTS assay to identify small molecule HDAC inhibitors - cell viability counter screen (AID 1259365); conditions: HCT-116 viability, CellTiter-Glo ATP luminescence, 2 h; series mostly up to 92.4 µM; further: nearly all actives have a fitted effect of over 50% in size; further: potency means the concentration at half of the fitted maximal effect
How it was run: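 HCT-116 (wild type), 1,500 cells/well, overnight 37C/5% CO2; compound in DMSO 2hr; CellTiter-Glo 30min RT; luminescence read.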

[5] = qHTS assay to identify small molecule agonists of the sonic hedgehog signaling (Shh) pathway - cell viability counter screen (AID 1259366); conditions: NIH/3T3 Gli1-Luc viability, CellTiter-Fluor, 24 h; series mostly up to 92.4 µM; further: nearly all actives have a fitted effect of over 50% in size; further: potency means the concentration at half of the fitted maximal effect
How it was run: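 CellTiter-Fluor fluorescence read-out, 1 hr at 37C, added after 23hr compound exposure. Cells: 3T3 Gli1-Luc, an NIH/3T3 clone with stably integrated Gli1-Luc reporter, plated 4hr before compound.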

[6] = qHTS assay to identify small molecule antagonists of the sonic hedgehog signaling (Shh) pathway - cell viability counter screen (AID 1259367); conditions: NIH/3T3 Gli1-Luc viability, CellTiter-Fluor, 24 h; series mostly up to 92.4 µM; further: nearly all actives have a fitted effect of over 55% in size; further: potency means the concentration at half of the fitted maximal effect
How it was run: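 After a 4 hr settling period, 3T3 Gli1-Luc cells were treated with DMSO-dissolved chemicals and conditioned medium, kept 24 hr at 37C in 5% CO2, and assayed for viability by CellTiter-Fluor fluorescence following 1 hr reagent incubation.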

[7] = qHTS assay to identify small molecule agonists of the sonic hedgehog signaling (Shh) pathway (AID 1259368; calls by dose curve; further: nearly all actives have a fitted effect of over 15% in size; further: potency means the concentration at half of the fitted maximal effect); conditions: NIH/3T3 Gli1-Luc reporter, luciferase, 24 h; series mostly up to 92.4 µM
How it was run: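 NIH/3T3-derived 3T3Gli1-Luc cells carrying a stably integrated Gli1 response element–firefly luciferase reporter were plated, left 4 hr at 37 C, then given compounds in DMSO for 24 hr. Luminescence was read 30 min after adding luciferase reagent.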

[8] = qHTS assay to identify small molecule antagonists of the sonic hedgehog signaling (Shh) pathway (AID 1259369; calls by dose curve; further: nearly all actives have a fitted effect of over 45% in size; further: potency means the concentration at half of the fitted maximal effect); conditions: NIH/3T3 Gli1-Luc reporter, Shh antagonist, luminescence 24 h; series mostly up to 92.4 µM
How it was run: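 NIH/3T3-derived 3T3Gli1-Luc cells with stably integrated Gli1-Luc reporter were preincubated 4hr at 37 C, then given compounds in DMSO plus Shh conditioned medium and incubated 24hr. Firefly luciferase luminescence read after 30min reagent at room temperature.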

[9] = target: Estrogen receptor beta (Homo sapiens) (UniProt Q92731); assay: qHTS assay to identify small molecule agonists of the estrogen receptor beta (ER-beta) signaling pathway (AID 1259377; active means well fitted activation curve with a large enough effect in the signal ratio in the repeat runs, not every such curve was filed as active; the % refers to the signal ratio); conditions: ER-beta-UAS-bla HEK293T, beta-lactamase FRET ratio, 16 h; series mostly up to 92.4 µM
How it was run: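 Beta-lactamase reporter readout: fluorescence of LiveBLAzer B/G FRET substrate after 2 h at room temperature, following 16 h compound treatment of ER-beta-UAS-bla HEK293T cells at 37C in 2% charcoal-stripped FBS medium.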

[10] = target: Estrogen receptor beta (Homo sapiens) (UniProt Q92731); assay: qHTS assay to identify small molecule antagonists of the estrogen receptor beta (ER-beta) signaling pathway (AID 1259378; active means well fitted inhibition curve with a large enough effect in the signal ratio in the repeat runs, not every such curve was filed as active; the % refers to the signal ratio); conditions: ER-beta-UAS-bla HEK293T, beta-lactamase FRET ratio, 16 h; series mostly up to 92.4 µM
How it was run: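 ER-beta-UAS-bla HEK293T (GripTite) cells in 2% charcoal-stripped FBS medium were preincubated 6 hr at 37C, dosed with compound, then stimulated with 1 nM E2 (final) for 16 hr; beta-lactamase reporter read by B/G FRET fluorescence after 2 hr substrate loading.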

[11] = qHTS assay to identify small molecule agonists of the androgen receptor (AR) signaling pathway in the presence of an antagonist - cell viability counter screen (AID 1259379); conditions: MDA-kb2 viability, CellTiter-Fluor, 16 h; series mostly up to 92.4 µM; further: nearly all actives have a fitted effect of over 25% in size; further: potency means the concentration at half of the fitted maximal effect
How it was run: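 MDA-kb2 human breast carcinoma cells (stable MMTV-luciferase, AR/GR responsive) were seeded 3,000 cells/well, pre-incubated 5 hr at 37C without CO2, then given 3.0uM nilutamide and compounds at 15 concentrations for 16 hr. Viability was read by CellTiter-Fluor fluorescence.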

[12] = qHTS assay to identify small molecule agonists of the estrogen receptor beta (ER-beta) signaling pathway - cell viability counter screen (AID 1259380); conditions: ER-beta-bla HEK293T viability, CellTiter-Glo luminescence, 16 h; series mostly up to 92.4 µM; further: nearly all actives have a fitted effect of over 30% in size; further: potency means the concentration at half of the fitted maximal effect
How it was run: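 ER-beta-UAS-bla HEK293T cells in medium with 2% charcoal-stripped FBS were preincubated 6 hr at 37C, dosed with compound in DMSO for 16 hr, then after the bla read, CellTiter-Glo was added for 30 min at room temperature; luminescence recorded.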

[13] = target: Androgen receptor (Homo sapiens) (UniProt P10275); assay: qHTS assay to identify small molecule agonists of the androgen receptor (AR) signaling pathway in the presence of an antagonist (AID 1259381; calls by dose curve; further: nearly all actives have a fitted effect of over 15% in size); conditions: MDA-kb2 MMTV-luciferase, AR agonist + nilutamide, 16 h; series mostly up to 92.4 µM
How it was run: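 MDA-kb2 human breast carcinoma cells carrying an MMTV-luciferase reporter (AR- and GR-responsive) were treated with compounds at 15 concentrations plus 3.0uM final nilutamide for 16hr at 37C without CO2; luminescence was read after ONE-Glo addition.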

[14] = qHTS assay to identify small molecule antagonists of the estrogen receptor beta (ER-beta) signaling pathway - cell viability counter screen (AID 1259382); conditions: ER-beta-UAS-bla HEK293T viability, CellTiter-Glo luminescence, 16 h; series mostly up to 92.4 µM; further: nearly all actives have a fitted effect of over 55% in size; further: potency means the concentration at half of the fitted maximal effect
How it was run: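 ER-beta-UAS-bla HEK293T cells (2,000/well, 2% charcoal-stripped FBS) were pre-incubated 6 hr at 37C, then given compound plus 1nM final 17-beta-estradiol for 16 hr. Viability was read in the same wells by CellTiter-Glo luminescence after 30 min at room temperature.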

[15] = target: Estrogen receptor (Homo sapiens) (UniProt P03372); assay: qHTS assay to identify small molecule agonists of the estrogen receptor alpha (ER-alpha) signaling pathway in the presence of an antagonist (AID 1259383; calls by dose curve; further: nearly all actives have a fitted effect of over 15% in size; further: potency means the concentration at half of the fitted maximal effect; on activation: top concentration of the series differs between compounds); conditions: VM7Luc4E2 cells, ERE-luciferase, +ICI-182,780, 22 h; series mostly up to 92.4 µM
How it was run: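 VM7Luc4E2 cells (endogenous full-length ER-alpha, 4×ERE-luciferase) were precultured 5 days in phenol red-free medium with 10% charcoal-stripped FBS, given 10.0nM ICI-182,780 (final), then treated with compounds at 15 concentrations for 22hr at 37C; luminescence read with ONE-Glo.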

[16] = qHTS assay to identify small molecule agonists or antagonists of the thyroid stimulating hormone receptor (TSHR) signaling pathway - wild type cell line counter screen (AID 1259384; calls by dose curve); conditions: HEK293 wild type, cAMP HTRF counter-screen, stronger effect = higher value; series mostly up to 92.4 µM
How it was run: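 Wild-type HEK293 cells were plated 18 h at 37 C/5% CO2, pin-dosed with compound plus Ro20-1724 medium, held 30 min at room temperature, then given cAMP-d2 and anti-cAMP-cryptate; fluorescence was read after 1 h. Fifteen concentrations, triplicate.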

[17] = target: Thyrotropin receptor (Homo sapiens) (UniProt P16473); assay: qHTS assay to identify small molecule antagonists of the thyroid stimulating hormone receptor (TSHR) signaling pathway (AID 1259385; calls by dose curve; further: nearly all actives have a fitted effect of over 20% in size); conditions: TSHR-HEK293 cAMP HTRF, TSH-stimulated antagonist mode; series mostly up to 92.4 µM
How it was run: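 TSHR-HEK293 cells were plated and held 18 h at 37C/5% CO2, then given compound plus Ro20-1724 and stimulated with TSH at 1.5 ng/mL final. After 30 min at room temperature, cAMP was detected with cAMP-d2/anti-cAMP-cryptate (1 h) by fluorescence.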

[18] = qHTS assay to identify small molecule agonists of the estrogen receptor alpha (ER-alpha) signaling pathway in the presence of an antagonist - cell viability counter screen (AID 1259386); conditions: VM7Luc4E2 viability, CellTiter-Fluor fluorescence, 22 h; series mostly up to 92.4 µM; further: nearly all actives have a fitted effect of over 30% in size; further: potency means the concentration at half of the fitted maximal effect
How it was run: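 VM7Luc4E2 cells (endogenous full-length ER-alpha, 4×ERE-luciferase) were held 5 days in phenol red-free medium with 10% charcoal-stripped FBS, plated, then given 10.0nM ICI-182,780 and compounds at 15 concentrations for 22hr at 37C; viability read by CellTiter-Fluor fluorescence.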

[19] = qHTS assay to identify small molecule antagonists of the androgen receptor (AR) signaling pathway using the MDA cell line in the presence of 0.5 nM R1881 - cell viability counter screen (AID 1259242); conditions: MDA-kb2 viability, CellTiter-Fluor protease fluorescence, 16 h; series mostly up to 92.4 µM; further: nearly all actives have a fitted effect of over 45% in size
How it was run: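 MDA-kb2 cells (human breast carcinoma, stably carrying MMTV-luciferase reporter) were exposed to compounds with 0.5 nM R1881 (final) for 16 hr at 37C, 0% CO2; viability then read as live-cell protease fluorescence (CellTiter-Fluor, 30 min) in the same wells.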

[20] = qHTS assay to identify small molecule phospholipidosis (PLD) inducers (AID 1259344; active means well fitted curve in the direction sought with a large enough effect; an effect the other way counts as inactive or inconclusive); conditions: HepG2 phospholipidosis, LipidTOX Red imaging, 24 h; series mostly up to 38.3 µM
How it was run: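 HepG2 cells grown on collagen I take up LipidTOX Red while exposed to compound for 24 h; after fixation they are imaged at 20x and pit metrics are extracted.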

Measured: Potency

Chain of Androgen receptor (Homo sapiens) (P10275 whole entry, looked up): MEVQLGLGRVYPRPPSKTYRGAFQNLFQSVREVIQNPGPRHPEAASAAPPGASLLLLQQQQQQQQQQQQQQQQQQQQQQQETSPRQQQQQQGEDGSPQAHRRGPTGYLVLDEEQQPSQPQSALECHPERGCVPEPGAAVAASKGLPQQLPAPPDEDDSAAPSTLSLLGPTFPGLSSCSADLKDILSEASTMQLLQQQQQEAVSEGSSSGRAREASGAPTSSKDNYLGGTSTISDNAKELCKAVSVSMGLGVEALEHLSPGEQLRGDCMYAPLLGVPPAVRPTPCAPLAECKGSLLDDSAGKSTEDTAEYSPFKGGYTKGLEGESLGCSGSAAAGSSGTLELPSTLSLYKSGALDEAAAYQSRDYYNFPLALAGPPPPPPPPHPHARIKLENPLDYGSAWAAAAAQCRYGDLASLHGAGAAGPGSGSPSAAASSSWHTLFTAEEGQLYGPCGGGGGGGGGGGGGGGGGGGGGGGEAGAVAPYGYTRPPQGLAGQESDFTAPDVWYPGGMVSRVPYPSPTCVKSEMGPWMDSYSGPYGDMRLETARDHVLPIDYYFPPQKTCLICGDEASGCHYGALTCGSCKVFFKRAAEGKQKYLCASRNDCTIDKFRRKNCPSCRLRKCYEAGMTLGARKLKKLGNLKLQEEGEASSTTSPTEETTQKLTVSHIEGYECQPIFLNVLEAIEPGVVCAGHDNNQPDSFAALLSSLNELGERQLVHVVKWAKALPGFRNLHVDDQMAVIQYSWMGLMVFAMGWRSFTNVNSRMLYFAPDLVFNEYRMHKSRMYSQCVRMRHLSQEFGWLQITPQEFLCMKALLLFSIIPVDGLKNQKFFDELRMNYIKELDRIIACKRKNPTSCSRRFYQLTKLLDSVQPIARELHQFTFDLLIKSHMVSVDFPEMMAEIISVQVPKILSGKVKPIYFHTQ
Chain of Thyrotropin receptor (Homo sapiens) (P16473 whole entry, looked up): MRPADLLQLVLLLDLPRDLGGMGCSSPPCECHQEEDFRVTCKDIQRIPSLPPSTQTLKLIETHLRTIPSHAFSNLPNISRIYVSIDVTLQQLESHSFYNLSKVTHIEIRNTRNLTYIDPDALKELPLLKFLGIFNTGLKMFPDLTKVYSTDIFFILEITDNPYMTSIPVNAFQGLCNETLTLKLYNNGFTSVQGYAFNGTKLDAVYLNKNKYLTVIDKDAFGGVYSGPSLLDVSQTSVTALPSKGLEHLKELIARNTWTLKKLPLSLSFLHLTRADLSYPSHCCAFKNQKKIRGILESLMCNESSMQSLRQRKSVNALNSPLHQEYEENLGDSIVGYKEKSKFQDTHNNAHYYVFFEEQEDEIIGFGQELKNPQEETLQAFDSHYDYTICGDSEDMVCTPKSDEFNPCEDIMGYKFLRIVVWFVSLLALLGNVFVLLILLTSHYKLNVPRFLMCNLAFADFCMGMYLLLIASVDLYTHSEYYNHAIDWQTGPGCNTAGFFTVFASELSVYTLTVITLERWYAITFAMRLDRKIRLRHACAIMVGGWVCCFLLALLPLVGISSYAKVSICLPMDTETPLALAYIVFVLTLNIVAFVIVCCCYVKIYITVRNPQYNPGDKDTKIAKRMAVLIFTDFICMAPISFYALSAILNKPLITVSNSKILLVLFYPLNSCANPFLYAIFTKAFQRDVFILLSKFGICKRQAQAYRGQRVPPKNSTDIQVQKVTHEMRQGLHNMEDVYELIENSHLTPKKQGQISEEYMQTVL
Chain of Estrogen receptor (Homo sapiens) (P03372 whole entry, looked up): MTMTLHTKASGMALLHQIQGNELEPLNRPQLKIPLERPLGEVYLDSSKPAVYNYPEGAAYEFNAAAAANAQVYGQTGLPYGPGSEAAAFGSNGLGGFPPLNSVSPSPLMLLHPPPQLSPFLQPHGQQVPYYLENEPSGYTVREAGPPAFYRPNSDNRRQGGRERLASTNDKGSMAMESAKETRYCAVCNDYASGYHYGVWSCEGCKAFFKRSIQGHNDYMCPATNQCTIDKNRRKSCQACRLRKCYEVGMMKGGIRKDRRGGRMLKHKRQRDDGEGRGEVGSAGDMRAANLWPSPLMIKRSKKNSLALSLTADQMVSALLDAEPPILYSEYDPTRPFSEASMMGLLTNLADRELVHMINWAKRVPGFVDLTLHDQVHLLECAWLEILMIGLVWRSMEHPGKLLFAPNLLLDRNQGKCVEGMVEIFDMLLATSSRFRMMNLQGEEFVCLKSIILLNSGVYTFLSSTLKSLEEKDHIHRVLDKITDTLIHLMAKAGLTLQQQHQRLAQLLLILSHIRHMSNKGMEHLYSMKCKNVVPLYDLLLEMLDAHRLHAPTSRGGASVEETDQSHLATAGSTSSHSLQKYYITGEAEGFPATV
Chain of Estrogen receptor beta (Homo sapiens) (Q92731 whole entry, looked up): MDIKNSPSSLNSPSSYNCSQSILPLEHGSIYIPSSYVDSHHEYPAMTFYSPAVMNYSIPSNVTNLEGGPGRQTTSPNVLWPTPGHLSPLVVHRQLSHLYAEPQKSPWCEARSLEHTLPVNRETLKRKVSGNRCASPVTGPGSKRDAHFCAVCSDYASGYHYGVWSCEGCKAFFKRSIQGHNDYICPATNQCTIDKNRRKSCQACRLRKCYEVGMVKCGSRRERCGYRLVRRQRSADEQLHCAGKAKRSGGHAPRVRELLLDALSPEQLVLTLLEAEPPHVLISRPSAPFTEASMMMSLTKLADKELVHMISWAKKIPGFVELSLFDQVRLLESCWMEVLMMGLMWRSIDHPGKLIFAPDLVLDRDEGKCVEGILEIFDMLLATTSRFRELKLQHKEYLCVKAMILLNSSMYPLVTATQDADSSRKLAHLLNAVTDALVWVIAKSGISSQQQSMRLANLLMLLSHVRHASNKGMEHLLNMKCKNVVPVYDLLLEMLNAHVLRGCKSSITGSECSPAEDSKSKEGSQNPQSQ

CNc1ccc([N+](=O)[O-])cc1
active: [1] 15.4 µM | [5] 19.4 µM | [11] 48.7 µM | [18] 34.4 µM
not listed: [19] | [20]
inactive: all other assays above

C=C(C)C(=O)OCCCCCCCCCC
active: [6] 54.9 µM | [8] 13.8 µM
not listed: [1] | [2] | [5] | [10] | [13] | [18] | [20]
inactive: all other assays above

Sc1nc2ccccc2s1
active: [8] 54.5 µM
not listed: [1] | [2] | [3] | [6] | [13] | [15] | [16] | [20]
inactive: all other assays above

O=c1[nH]c2ccccc2n1CCCN1CCN(C(c2ccccc2)c2ccccc2)CC1
inactive: [19] | [3] | [4] | [7] | [16] | [17] | [18]
active: [8] 3.35 µM

C#CC1(O)CC[C@H]2[C@@H]3CCC4=CCCC[C@@H]4[C@H]3CC[C@@]21C (some centres undefined)
active: [4] 29.8 µM | [12] 61.1 µM and 29.8 µM | [14] 61.1 µM and 26.6 µM | [15] 611 nM and 473 nM
48.6 µM (active) and inactive: [8]
inactive: [2] | [20] | [3] | [7] | [11] | [16] | [17] | [18]

C/C=C/C=C/COC(=O)C(C)C
inactive: [19] | [3] | [4] | [5] | [7] | [9] | [12] | [14] | [17] | [18]

Clc1ccnc(Cl)n1
not listed: [1] | [2] | [6] | [8] | [10] | [13] | [16] | [20]
inactive: all other assays above

Oc1c(I)cc(Cl)c2cccnc12
inactive: [20] | [3] | [4] | [6] | [13]
active: [1] 27.3 µM and 26.6 µM | [7] 38.5 µM | [11] 48.5 µM
